Tested on: Vero E6 infected with SARS-CoV-2
Test: inhibition of SARS-CoV-2 cytopathic effect; higher = more antiviral protection, active = above 15
Settings: 48 h

Measured: inhibition of SARS-CoV-2 cytopathic effect

CCN(CC)C(=O)N1CCN(C)CC1 [diethylcarbamazine]
inactive: 1 nM -4.87% | 8.33 nM -4.75% | 100 nM -2.46% | 833.33 nM 0.55% | 10000 nM -2.31%

c1cn2cc(-c3ccc4cn[nH]c4c3)nc(Nc3ccc(N4CCOCC4)cc3)c2n1
inactive: 1 nM -4.37% | 8.33 nM -3.35% | 100 nM -4.69% | 833.33 nM 0.03% | 10000 nM -4.57%

CC1(C)CN(C(=O)c2ccc(-c3cccc4nc(NC(=O)C5CC5)nn34)cc2)C1 [solcitinib]
inactive: 1 nM 0.35% | 8.33 nM 1.82% | 100 nM 2.28% | 833.33 nM 4.05% | 10000 nM 4.4%

CC(C)c1nnc(-c2ccc(-c3ccccc3)nc2)n1-c1cccc2nonc12
inactive: 1 nM -5.81% | 8.33 nM -4.31% | 100 nM -0.24% | 833.33 nM 0.55% | 10000 nM -1.7%

c1ccc(-c2nc(CN3CCN(c4ncccn4)CC3)c[nH]2)cc1
inactive: 1 nM -2.28% | 8.33 nM -0.03% | 100 nM -3.72% | 833.33 nM -0.79% | 10000 nM -1.23%

Cc1cc(-c2ccc(/N=N/c3ccc4c(S(=O)(=O)O)cc(S(=O)(=O)O)c(N)c4c3O)c(C)c2)ccc1/N=N/c1ccc2c(S(=O)(=O)O)cc(S(=O)(=O)O)c(N)c2c1O [evans-blue]
inactive: 1 nM -1.16% | 8.33 nM -4.89% | 100 nM 2.16% | 833.33 nM -0.35% | 10000 nM -17.6%

CCCc1nc2c(C)cc(-c3nc4ccccc4n3C)cc2n1Cc1ccc(-c2ccccc2C(=O)O)cc1 [telmisartan]
inactive: 1 nM -1.56% | 8.33 nM -2.17% | 100 nM -4.81% | 833.33 nM 2.3% | 10000 nM 1.33%
